Screening data as filed in PubChem.
D2 antag: antagonizes the human D2 dopamine receptor | P14416 | HEK293 TREx D2 cells, calcium flux, dopamine EC80 | inhibition, % at 10 µM | hit rate 2% among 340,000; in the data active = inhibition above about 30%; inactive = below that, where a call was filed; note: 0% is about no effect
Target sequence (P14416 whole entry, looked up): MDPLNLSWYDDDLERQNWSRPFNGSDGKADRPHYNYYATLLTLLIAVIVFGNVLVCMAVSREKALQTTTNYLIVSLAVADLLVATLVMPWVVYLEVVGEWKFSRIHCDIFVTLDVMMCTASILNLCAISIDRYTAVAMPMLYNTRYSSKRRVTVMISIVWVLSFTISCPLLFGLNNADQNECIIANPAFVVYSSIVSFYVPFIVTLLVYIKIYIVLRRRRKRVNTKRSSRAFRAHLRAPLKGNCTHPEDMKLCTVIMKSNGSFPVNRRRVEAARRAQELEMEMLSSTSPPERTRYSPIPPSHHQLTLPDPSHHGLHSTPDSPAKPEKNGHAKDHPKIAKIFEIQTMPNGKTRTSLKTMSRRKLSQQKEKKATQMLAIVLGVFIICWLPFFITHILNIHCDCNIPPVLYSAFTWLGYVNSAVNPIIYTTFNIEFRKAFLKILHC
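HEK293 T-REx D2 cells, tet-induced, calcium dye no-wash. Cpd pintool add, 180 s kinetic, then EC80 DA, 180 s kinetic. Ca flux read.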
D2 PAM-1: positively modulates the human D2 dopamine receptor allosterically. potentiation, % at 10 µM. hit rate 0.34% among 340,000. P14416. HEK293 T-REx D2, calcium flux, EC20 dopamine potentiation;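 active = potentiation over 3 SD above the plate norm, cut at about 30% in these data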; note: 0% is about no effect
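Potentiation of an EC20 dopamine calcium response is measured in a force-coupled, tetracycline-inducible Hek293 Trex D2 line. Compound-only kinetic reads over 180 s flag agonists before dopamine addition.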
D2 PAM-2: positive allosteric modulators of human D2 dopamine receptor | DiscoveRx D2 beta-arrestin cells, luminescence, 90 min; 100% = 57 uM dopamine signal | hit rate 0.23% among 360,000 | potentiation, % (test concentration not listed) | AID 624464; in the data active = potentiation above about 50%
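PathHunter D2 cells, attached overnight at 37 deg C, received compound in DMSO plus dopamine at EC20 (50 nM final) for 90 min at 37 deg C. Beta-arrestin recruitment was read as luminescence after 1 h with detection reagent at ambient temperature.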
D2 ag-1: activates the human D2 dopamine receptor. hit rate 0.53% among 340,000. activation, % at 2 µM. AID 485358. HEK293 T-REx D2 cells, calcium flux agonist mode. P14416;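 active = activation over 3 SD above normal in the single-dose calcium agonist read, cut at about 30% in these data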; note: 0% is about no effect
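In this primary screen, compounds producing a positive calcium signal within 180 s of addition to tetracycline-induced, force-coupled HEK293 Trex D2 cells are flagged; cells are dye-loaded with a no-wash calcium kit beforehand.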
D2 ag-2: agonists of human D2 dopamine receptor (beta-arrestin); P14416; DiscoveRx PathHunter D2 beta-arrestin, luminescence, 90 min; 100% = 57 uM dopamine signal; activation, % (no concentration beside the values); hit rate 0.084% among 360,000; in the data active = activation above about 40%
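Agonist mode: compounds alone added to overnight-plated D2 PathHunter cells for 90 min at 37 C, with 57 uM final dopamine (EC100) defining full response. Beta-arrestin recruitment detected by chemiluminescent reagent, read after 1 h at ambient temperature.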
LDHA inh: inhibitors of human lactate dehydrogenase A; hit rate 0.15% among 480,000; purified LDHA, NADH/diaphorase-resazurin fluorescence; hits give low values; P00338; activity change, % (values are at about 110 or 230 µM); in the data active = activity change below about -30%;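 note: plate controls were DMSO wells for no effect and wells without enzyme for full effect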
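Resorufin fluorescence (ex540/em590), read at 0 and 20 min after diaphorase/resazurin addition, reports the NADH left after a 5 min room-temperature reaction of 2 nM human LDH5 with 0.06 mM NADH and 0.2 mM pyruvate.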
The depositor's hits bear a star. A selection: hits, their analogues and other compounds. The true share with any hit is near 2.1%.

How did COc1cc(NC(=O)c2cc3ccccc3o2)ccc1NC(=O)c1ccccc1Cl do in these assays?
LDHA inh: -12.3

How did N#Cc1c2c(c(Nc3ccc(O)cc3)n3c1nc1ccccc13)CCC2 do in these assays?
D2 antag: 13.8; D2 PAM-1: 16.9; D2 PAM-2: 67.9*; D2 ag-1: -0.9; D2 ag-2: inconclusive; LDHA inh: 0.4

What do the screens show for `COCCCNC(=O)CN1C(=O)COc2ccc(S(=O)(=O)N3CCOCC3)cc21`?
D2 antag: 4.4; D2 PAM-1: 6.1; D2 PAM-2: -9.0; D2 ag-1: 0.4; D2 ag-2: -5.7; LDHA inh: -2.2

How did O=C(Nc1ccccc1)c1ccc(CN2CCc3ccccc3C2)cc1 do in these assays?
D2 antag: 54.2*; D2 PAM-2: -12.1; D2 ag-1: -0.5; D2 ag-2: 0.5; LDHA inh: -6.8

What do the screens show for `Clc1ccc(Cc2nc(-c3ccncc3)no2)cc1`?
D2 antag: 19.4; D2 PAM-1: 9.9; D2 PAM-2: -10.1; D2 ag-1: -0.1; D2 ag-2: -0.4; LDHA inh: -0.6

How did O=C(OCC(=O)N(Cc1ccccc1)Cc1ccccc1)c1ccc2ccccc2n1 do in these assays?
LDHA inh: -36.6*

How did CCOc1ccccc1NC(=O)CSc1nncc2ccccc12 do in these assays?
D2 antag: -26.5; D2 PAM-1: 34.7*; D2 PAM-2: -10.4; D2 ag-1: -0.4; D2 ag-2: -0.7; LDHA inh: -8.9

What do the screens show for `COC(=O)c1ccc(COC(=O)/C=C/c2cccs2)o1`?
LDHA inh: 5.1

Results for Cc1nnc(NC(=O)c2cc(-c3ccncc3)nc3ccccc23)s1 ?
LDHA inh: 4.8

What do the screens show for `C/C(CCN1CCCCc2nc(C)c(C)cc21)=N\O[C@H](C)c1cn([C@H](CO)Cc2ccccc2)nn1`?
D2 antag: -2.2; D2 PAM-1: 1.9; D2 ag-1: -0.9

Results for O=[N+]([O-])c1nn(-c2ccc3c(c2)OCCO3)n(O)c1=NC1CCCCC1 ?
D2 antag: 7.4; D2 PAM-1: -3.2; D2 PAM-2: 117.7*; D2 ag-1: 0.8; D2 ag-2: inconclusive; LDHA inh: -6.3

How did N#Cc1ccccc1COC(=O)COc1ccc2c(c1)CCC2 do in these assays?
LDHA inh: -3.0

Results for CNC(=O)c1ccc(-c2nc(CN3CCN(C(=O)Nc4ccc(OC)cc4)CC3)c(C)o2)cc1 ?
LDHA inh: -3.6

What do the screens show for `Cc1ccc(-c2nc(CN3CCCC3c3cccs3)co2)c(C)c1` (stereo not drawn)?
LDHA inh: 1.9

What do the screens show for `COc1ccc(CNCC(O)COc2ccc(C(C)(C)C)cc2C)cc1OC` (stereo not drawn)?
LDHA inh: -4.6

What do the screens show for `Cc1cc2ncn(C3CC(=O)N(Cc4ccccc4)C3=O)c2cc1C` (stereo not drawn)?
D2 antag: -15.3; D2 PAM-1: 39.4*; D2 PAM-2: 11.1; D2 ag-1: -0.2; D2 ag-2: 2.7; LDHA inh: 0.0

Results for CC(Sc1nnc(COc2ccc([N+](=O)[O-])cc2)n1C)C(=O)O (stereo not drawn) ?
D2 antag: 8.7; D2 PAM-1: 0.6; D2 PAM-2: -1.9; D2 ag-1: 0.9; D2 ag-2: -3.5; LDHA inh: -6.4

How did COc1ccc(CCNc2ccc(S(=O)(=O)N3CCN(C)CC3)cc2[N+](=O)[O-])cc1 do in these assays?
D2 antag: 64.7*; D2 PAM-1: 2.8; D2 PAM-2: -4.6; D2 ag-1: -1.2; D2 ag-2: -2.2; LDHA inh: -2.7

Results for Cc1cc(-c2ccc(S(=O)(=O)Nc3cccc(Cl)c3C)s2)on1 ?
LDHA inh: 3.6

Results for CCN(CC(=O)NCc1ccc(F)cc1)C(=O)/C=C/c1ccc(OC)cc1 ?
D2 antag: -9.4; D2 PAM-1: 2.2; D2 PAM-2: -2.2; D2 ag-1: 0.5; D2 ag-2: 1.5; LDHA inh: -1.6

Results for COc1cccc(CNS(=O)(=O)c2ccc3c(c2)N(C(C)=O)CCO3)c1 ?
D2 antag: 61.4*; D2 PAM-1: -19.1; D2 PAM-2: -20.3; D2 ag-1: -0.1; D2 ag-2: -3.3; LDHA inh: -3.4

How did CCc1cccc2c(C(=O)O)cc(-c3cc(C)ccc3C)nc12 do in these assays?
LDHA inh: -10.6

What do the screens show for `Cc1cc(=O)nc2c3ccccc3n(C(C)C(=O)Nc3c(F)c(F)c(F)c(F)c3F)n12` (stereo not drawn)?
D2 antag: 44.9*; D2 PAM-1: 3.7; D2 PAM-2: 0.5; D2 ag-1: 0.3; D2 ag-2: 4.5; LDHA inh: -1.7

Results for CCCCNC(=S)NNC(=O)c1ccco1 ?
D2 antag: 4.4; D2 PAM-1: 45.9*; D2 PAM-2: -12.7; D2 ag-1: 0.4; D2 ag-2: -2.4; LDHA inh: -5.2

Results for Cn1nc(C(=O)Oc2cccc(Cl)c2Cl)c2ccccc2c1=O ?
LDHA inh: -7.6

Results for O=c1c([N+](=O)[O-])c(NCCN2CCCCCC2)c2ccccc2n1-c1ccccc1 ?
D2 antag: 48.8*; D2 PAM-1: -20.0; D2 PAM-2: -4.1; D2 ag-1: 0.1; D2 ag-2: 2.1; LDHA inh: -1.4

What do the screens show for `O=c1cc(-c2ccccc2)oc2cc(OCc3ccccc3)cc(O)c12`?
D2 antag: 50.7*; D2 PAM-1: -8.0; D2 PAM-2: -8.2; D2 ag-1: 0.9; D2 ag-2: 1.8; LDHA inh: -5.3

How did COc1ccccc1N1CCN(CCCN2CC(=O)N3CCCCC3C2=O)CC1 (stereo not drawn) do in these assays?
D2 PAM-2: -21.2; D2 ag-2: 0.2; LDHA inh: 3.5

Results for CC1CN(CC(=O)c2c(N)n(Cc3ccccc3)c(=O)n(C)c2=O)CC(C)O1 (stereo not drawn) ?
D2 antag: 35.8*; D2 PAM-1: 6.0; D2 PAM-2: 0.7; D2 ag-1: 1.6; D2 ag-2: -1.4; LDHA inh: -3.2

What do the screens show for `CC(=O)OCCNc1nc(-c2ccccc2)nc2ccccc12`?
D2 antag: 38.0*; D2 PAM-1: -0.6; D2 PAM-2: 0.0; D2 ag-1: 1.4; D2 ag-2: -5.6; LDHA inh: -1.4

How did Cc1ccc(-c2ccc(CCC(=O)O)n2C(C)C)cc1 do in these assays?
D2 antag: 32.6*; D2 PAM-1: 15.5; D2 PAM-2: -7.3; D2 ag-1: -0.1; D2 ag-2: -1.5; LDHA inh: -1.8

Results for CN(C(=O)Cn1c(=O)n(Cc2ccc3c(c2)OCO3)c(=O)c2sccc21)C1CCCCC1 ?
LDHA inh: -3.1
